From PubChem BioAssay (Tox21) come the findings set out here.

Test [1] in a line: qHTS assay to identify small molecule agonists of the estrogen receptor alpha (ER-alpha) signaling pathway in the presence of an antagonist - cell viability counter screen (AID 1259386).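 Also: cells exposed to compounds for 22 h at 37 °C before the viability read; nearly all actives have a fitted effect of over 30% in size.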 Also: potency is read from the fitted curve at half-maximal effect. In outline:
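Using estrogen-depleted VM7Luc4E2 cells, the 15-concentration compound series was applied together with 10.0nM ICI-182,780 and incubated 22hr at 37C/5% CO2. Cell viability was then scored by CellTiter-Fluor.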

In test [2] the target is Progesterone receptor (Homo sapiens) (UniProt P06401). Put plainly: qHTS assay to identify small molecule agonists of the progesterone receptor (PR) signaling pathway (AID 1346784; calls by dose curve; also: nearly all actives have a fitted effect of over 30% in size). A digest of the protocol:
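PR-UAS-bla HEK 293T cells (beta-lactamase reporter under UAS) in 2% charcoal-stripped FBS, dosed with 23 nL compound after 6 hr, incubated 16hr at 37C. LiveBLAzer B/G FRET substrate added, fluorescence read after 2 hours.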

Test [3] has the same target. Put plainly: qHTS assay to identify small molecule antagonists of the progesterone receptor (PR) signaling pathway (AID 1346795; active = well fitted inhibition curve with a large enough effect in the signal ratio in the repeat runs, not every such curve was filed as active; the % refers to the signal ratio; also: potency is read from the fitted curve at half-maximal effect). In outline:
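PR-UAS-bla HEK293T cells with beta-lactamase reporter under UAS control, in 2% charcoal-stripped FBS, treated with compounds plus 1 nM promegestone (R5020, final) for 16 hr at 37C. Read-out: FRET beta-lactamase substrate fluorescence after 2 hr at room temperature.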

Test [4] in a line: qHTS assay to identify small molecule agonists of the progesterone receptor (PR) signaling pathway - cell viability counter screen (AID 1346799; calls by dose curve; also: nearly all actives have a fitted effect of over 45% in size). In outline: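 Counter screen in the PR-UAS-bla HEK293T wells (2% charcoal-stripped FBS, 16 h compound exposure at 37 C) after the bla read. CellTiter-Glo added, 30 min at room temperature, luminescence read as cell viability.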
The nature of test [5]: qHTS assay to identify small molecule antagonists of the TGF-beta/Smad signaling pathway - cell viability counter screen (AID 1346824). Also: nearly all actives have a fitted effect of over 50% in size. A digest of the protocol: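 SBE-bla HEK 293T cells, incubated overnight, then compound plus 0.25 ng/mL TGF-beta1 (stock added) for 5 hr at 37 C. Viability was read in the same wells by CellTiter-Glo luminescence after 30 min at room temperature.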

The nature of test [6]: qHTS assay to identify small molecule agonists of the TGF-beta/Smad signaling pathway - cell viability counter screen (AID 1346829). Also: top concentration of the series differs between compounds; nearly all actives have a fitted effect of over 45% in size. A digest of the protocol: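 In parallel with the Smad reporter read, viability of HEK 293T cells stably carrying SBE-bla is quantified by ATP luminescence following 5 hr compound treatment.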
The nature of test [7]: qHTS assay to identify small molecule agonists of the TGF-beta/Smad signaling pathway (AID 1346859; active = well fitted activation curve with a large enough effect in the signal ratio in the repeat runs, not every such curve was filed as active; the % refers to the signal ratio; also: series mostly up to about 77 µM). A digest of the protocol:
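SBE-bla HEK293T cells plated overnight, then compound exposure for 5 h at 37 C. Beta-lactamase reporter read with LiveBLAzer B/G FRET substrate after 2 h at room temperature, fluorescence at 405 nm excitation, 460/530 nm emission.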

The target in test [8] is Thyrotropin-releasing hormone receptor (Homo sapiens) (UniProt P34981). Put plainly: qHTS assay to identify small molecule antagonists of the thyrotropin-releasing hormone receptor (TRHR) signaling pathway (AID 1346877; active = well fitted inhibition curve with a large enough effect in the repeat runs, not every such curve was filed as active; also: series mostly up to about 51 µM). In outline:
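Calcium signal in dye-loaded TRHR/HEK293 cells; compounds added 5 min before TRH (1 nM final); fluorescence monitored 3 min at 1 s steps.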

Test [9] shares this target. The test is described as follows: qHTS assay to identify small molecule agonists of the thyrotropin-releasing hormone receptor (TRHR) signaling pathway (AID 1346891; calls by dose curve; also: series mostly up to about 58 µM). In outline:
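HEK293 cells expressing TRHR plated 18 h at 37 C/5% CO2, calcium dye-loaded 2 h at 37 C, then compound added (agonist mode); kinetic calcium fluorescence read 3 min at 1 s intervals; 15 concentrations in triplicate.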

Test [10] in a line: Human pregnane X receptor (PXR) small molecule agonists, qHTS cell viability counter screen (AID 1346977). Also: nearly all actives have a fitted effect of over 50% in size. Also: potency is read from the fitted curve at half-maximal effect. A digest of the protocol: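 PXR-Luc HepG2 cells (2,000/well, 5% charcoal-stripped FBS) preincubated 5 hr, then exposed to compounds 24 hr at 37 C. Viability read in the same wells by CellTiter-Fluor fluorescence, reagent added at 23 hr, 1 hr incubation.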
Test [11] in a line: Caspase-3/7 induction in HepG2 cells by small molecules, qHTS assay (AID 1346978). Also: nearly all actives have a fitted effect of over 15% in size. In outline: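 Wild-type HepG2 cells, 2,000/well, settled 5 hr at 37 C and 5% CO2, then compound-treated for 17 hr; caspase-3/7 activity read by luminescent Caspase-Glo 3/7 after 30 min at room temperature.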
Test [12] can be described thus: Caspase-3/7 induction in CHO-K1 cells by small molecules, qHTS assay (AID 1346980). Also: nearly all actives have a fitted effect of over 15% in size. Also: potency is read from the fitted curve at half-maximal effect. In outline: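 Wild-type CHO-K1 cells exposed to compounds for 17hr at 37 C, 5% CO2. Caspase-3/7 activity then measured by Caspase-Glo 3/7 luminescence after 30min at room temperature.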
Test [13] has as its target Nuclear receptor subfamily 1 group I member 2 (Homo sapiens) (UniProt O75469). The test is described as follows: Human pregnane X receptor (PXR) small molecule agonists, qHTS assay (AID 1346982). Also: nearly all actives have a fitted effect of over 35% in size. In outline: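 Tox21 qHTS; PXR-Luc HepG2; compounds pinned from DMSO; 24 hr, 37 C; ONE-Glo luciferase detection, 30 min room temperature.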
Test [14] has as its target Cytochrome P450 2D6 (Homo sapiens) (UniProt P10635). Put plainly: Cytochrome P450 Family 2 Subfamily D Member 6 (CYP2D6) small molecule antagonists: luciferase reporter qHTS assay (AID 1671196). Also: nearly all actives have a fitted effect of over 50% in size. Also: potency is read from the fitted curve at half-maximal effect. A digest of the protocol: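 Room-temperature luminescent CYP2D6 activity assay: compound preincubated 10 min with enzyme–substrate mix, NADPH-initiated reaction 1 h, detection reagent 20 min before reading.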

A short description of test [15]: qHTS assay to identify small molecule antagonists of the progesterone receptor (PR) signaling pathway - cell viability counter screen (AID 1346798). Also: series mostly up to about 92 µM; nearly all actives have a fitted effect of over 50% in size. In outline:
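PR-UAS-bla HEK293T cells, 3,000/well in 2% charcoal-stripped FBS medium, dosed with compounds plus R5020 agonist and incubated 16 h at 37C. Viability then measured in the same wells by CellTiter-Glo luminescence after 30 min at RT.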

Test [16] is described as follows: Caspase-3/7 induction in HepG2 cells by small molecules, qHTS cell viability counter screen (AID 1346981). Also: nearly all actives have a fitted effect of over 30% in size. Also: potency is read from the fitted curve at half-maximal effect. In outline:
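After a 5-hr attachment period at 37 C and 5% CO2, wild-type HepG2 cells received compounds in DMSO. Sixteen hours later CellTiter-Fluor was dispensed and the fluorescent signal quantified after a further hour.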

Test [17] in a line: Caspase-3/7 induction in CHO-K1 cells by small molecules, qHTS cell viability counter screen (AID 1346979). Also: nearly all actives have a fitted effect of over 35% in size. Also: potency is read from the fitted curve at half-maximal effect. In outline: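 Wild-type CHO-K1 cells (1,500/well) treated with compound after 5 h plating; after 16 h at 37C, viability read as CellTiter-Fluor fluorescence following 1 h reagent incubation, in the same wells as the caspase read.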
Test [18] addresses Nuclear receptor subfamily 1 group I member 2 (Homo sapiens) (UniProt O75469). Put plainly: CYP3A4 induction through human pregnane X receptor (PXR) by small molecules, qHTS assay (AID 1346984). Also: nearly all actives have a fitted effect of over 40% in size. Also: potency is read from the fitted curve at half-maximal effect. In outline: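 Cells (DPX-2; HepG2 with PXR element plus CYP3A4-promoter luciferase) settled 5hr, then were treated 24hr at 37C. A 3hr, 3uM-final Luciferin-IPA step preceded luminescence measurement with One-Glo.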

Test [19] has the same target. Put plainly: Human pregnane X receptor (PXR) activation by small molecules, qHTS assay (AID 1346985). Also: nearly all actives have a fitted effect of over 40% in size. In outline:
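DPX-2 cells (HepG2 co-transfected with a PXR response element and a CYP3A4-promoter luciferase construct) were seeded at 2,000 per well, rested 5 hr at 37C, then exposed to DMSO-dissolved compounds for 24 hr. Activation was read as luciferase luminescence.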

In test [20] the target is Nuclear receptor subfamily 1 group I member 2 (Rattus norvegicus) (UniProt Q9R1A7). The test is described as follows: Rat pregnane X receptor (rPXR) activation by small molecules, qHTS assay (AID 1346983). Also: nearly all actives have a fitted effect of over 20% in size. The following applies: rPXR luciferase reporter cells, One-Glo luminescence, 24 h; max activation: stronger effect = higher value. A digest of the protocol:
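Cell-based rPXR activation assay: rPXR cells, 2,000 per well, rested 5hr at 37 C, then exposed to compounds in DMSO for 24 hr at 37 C. Luciferase activity read by One-Glo luminescence after 30 min at room temperature.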

The structures appear in SMILES notation. Values without a mark were called inactive. Results filed as inconclusive are left out. Active and inactive are the calls of the source. Unless noted, calls follow the shape of the dose curve; as a rule, active = well fitted curve in the direction sought with a large enough effect in the repeat runs; inconclusive = weak or mixed curves; inactive = no such curve, though single readings can be large; an effect the other way counts as inactive or inconclusive.
% is scaled to controls: 0 for no effect and ±100 for the full control effect.

Sequence of Progesterone receptor (Homo sapiens) (P06401 whole entry, looked up): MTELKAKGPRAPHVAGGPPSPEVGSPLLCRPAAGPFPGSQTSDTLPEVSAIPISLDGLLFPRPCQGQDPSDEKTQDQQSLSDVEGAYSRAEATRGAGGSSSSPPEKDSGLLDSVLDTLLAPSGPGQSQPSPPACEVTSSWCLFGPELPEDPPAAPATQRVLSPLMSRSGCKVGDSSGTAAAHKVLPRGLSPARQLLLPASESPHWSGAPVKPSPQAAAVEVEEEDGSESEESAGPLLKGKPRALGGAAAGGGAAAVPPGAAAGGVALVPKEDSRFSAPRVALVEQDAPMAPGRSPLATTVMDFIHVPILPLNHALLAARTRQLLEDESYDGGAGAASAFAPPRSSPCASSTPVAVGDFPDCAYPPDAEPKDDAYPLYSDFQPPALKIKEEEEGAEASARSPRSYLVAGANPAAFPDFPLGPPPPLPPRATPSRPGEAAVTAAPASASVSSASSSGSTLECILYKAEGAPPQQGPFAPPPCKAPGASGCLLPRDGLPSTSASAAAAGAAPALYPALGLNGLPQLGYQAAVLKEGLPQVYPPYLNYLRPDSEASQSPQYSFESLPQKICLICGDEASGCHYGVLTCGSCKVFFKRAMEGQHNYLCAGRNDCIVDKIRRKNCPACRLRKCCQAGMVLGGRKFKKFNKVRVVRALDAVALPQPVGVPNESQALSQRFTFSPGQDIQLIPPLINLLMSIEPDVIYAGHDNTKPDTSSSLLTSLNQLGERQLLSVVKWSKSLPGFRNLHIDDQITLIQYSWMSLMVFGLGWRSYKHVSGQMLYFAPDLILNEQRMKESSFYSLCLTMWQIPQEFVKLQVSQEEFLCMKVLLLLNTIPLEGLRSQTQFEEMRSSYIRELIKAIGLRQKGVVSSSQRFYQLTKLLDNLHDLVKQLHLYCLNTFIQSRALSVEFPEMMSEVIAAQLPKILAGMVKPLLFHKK
Sequence of Thyrotropin-releasing hormone receptor (Homo sapiens) (P34981 whole entry, looked up): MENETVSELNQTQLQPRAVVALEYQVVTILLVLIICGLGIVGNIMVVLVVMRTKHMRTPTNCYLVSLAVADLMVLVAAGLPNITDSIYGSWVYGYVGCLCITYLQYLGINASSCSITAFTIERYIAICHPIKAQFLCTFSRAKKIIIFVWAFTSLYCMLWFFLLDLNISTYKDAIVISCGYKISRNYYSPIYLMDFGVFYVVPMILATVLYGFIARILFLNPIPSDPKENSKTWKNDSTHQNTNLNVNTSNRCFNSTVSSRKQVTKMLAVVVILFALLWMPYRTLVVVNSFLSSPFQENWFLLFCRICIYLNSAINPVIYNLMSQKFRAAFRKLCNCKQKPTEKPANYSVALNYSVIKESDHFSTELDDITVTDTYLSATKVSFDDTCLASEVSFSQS
Sequence of Cytochrome P450 2D6 (Homo sapiens) (P10635 whole entry, looked up): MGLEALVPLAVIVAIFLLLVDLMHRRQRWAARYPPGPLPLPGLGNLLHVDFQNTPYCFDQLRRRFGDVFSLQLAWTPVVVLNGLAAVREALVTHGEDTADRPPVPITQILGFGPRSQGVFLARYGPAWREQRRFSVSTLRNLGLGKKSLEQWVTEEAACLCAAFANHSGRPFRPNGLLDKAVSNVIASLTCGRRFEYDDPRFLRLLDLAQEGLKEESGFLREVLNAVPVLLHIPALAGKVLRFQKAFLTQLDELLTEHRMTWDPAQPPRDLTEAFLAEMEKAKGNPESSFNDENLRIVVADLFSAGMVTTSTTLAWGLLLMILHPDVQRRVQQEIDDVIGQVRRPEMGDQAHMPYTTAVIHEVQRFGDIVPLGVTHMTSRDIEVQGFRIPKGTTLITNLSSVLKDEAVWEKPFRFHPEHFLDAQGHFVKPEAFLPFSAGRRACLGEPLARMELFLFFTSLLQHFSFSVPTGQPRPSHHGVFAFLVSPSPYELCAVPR
Sequence of Nuclear receptor subfamily 1 group I member 2 (Homo sapiens) (O75469 whole entry, looked up): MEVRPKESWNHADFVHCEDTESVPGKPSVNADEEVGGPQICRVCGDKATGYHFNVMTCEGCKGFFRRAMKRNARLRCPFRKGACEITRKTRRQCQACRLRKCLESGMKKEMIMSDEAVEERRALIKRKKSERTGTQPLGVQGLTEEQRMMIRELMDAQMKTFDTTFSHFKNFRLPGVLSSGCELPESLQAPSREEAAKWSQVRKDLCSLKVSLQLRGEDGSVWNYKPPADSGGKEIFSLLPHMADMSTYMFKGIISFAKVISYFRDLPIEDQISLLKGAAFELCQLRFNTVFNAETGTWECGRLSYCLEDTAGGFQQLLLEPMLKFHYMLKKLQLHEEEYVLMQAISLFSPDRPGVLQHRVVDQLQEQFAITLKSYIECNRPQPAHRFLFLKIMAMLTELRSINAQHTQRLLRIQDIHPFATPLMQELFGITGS
Sequence of Nuclear receptor subfamily 1 group I member 2 (Rattus norvegicus) (Q9R1A7 whole entry, looked up): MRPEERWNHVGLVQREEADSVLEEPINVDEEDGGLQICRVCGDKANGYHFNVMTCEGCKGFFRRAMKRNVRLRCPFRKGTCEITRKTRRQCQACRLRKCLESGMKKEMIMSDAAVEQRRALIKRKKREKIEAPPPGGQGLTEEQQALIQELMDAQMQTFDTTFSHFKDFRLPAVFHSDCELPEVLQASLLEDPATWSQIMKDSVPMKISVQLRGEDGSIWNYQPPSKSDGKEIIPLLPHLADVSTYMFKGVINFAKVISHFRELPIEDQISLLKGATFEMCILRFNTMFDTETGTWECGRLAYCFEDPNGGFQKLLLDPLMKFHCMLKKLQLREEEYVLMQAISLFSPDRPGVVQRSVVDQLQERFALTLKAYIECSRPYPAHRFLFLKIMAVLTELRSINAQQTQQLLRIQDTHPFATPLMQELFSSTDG

As for `CC1(C)S[C@@H]2[C@H](NC(=O)C(c3ccccc3)S(=O)(=O)O)C(=O)N2[C@H]1C(=O)O` (stereo partly specified), the Potency entry in test [1], in test [2], in [3], in [4], in test [5] and in test [6] was “inactive” in each case. Moreover, the Potency entry in [7], in test [9], in test [10], in test [11], in test [12] and in test [13] was “inactive” throughout. The Potency entry in test [14] is “inactive”. Besides, the compound was classed as inactive in test [8].
As for `O=C1c2ccccc2C(=O)c2c(O)c(O)cc(O)c21`, the values for the Potency in test [1], in [10] and in [16] were 30.6 µM (active), 54.5 µM (active) and 54.5 µM (active), respectively. The Potency result in test [2], in test [3], in [15], in [5], in [6] and in test [7] was “inactive” each time. Besides, the Potency result in test [9], in test [11], in [12] and in test [13] was “inactive” throughout. Moreover, the outcome in test [8] was inactive.
As for `O=C(/C=C/c1ccc(O)c(O)c1)O[C@@H]1C[C@@](OC(=O)/C=C/c2ccc(O)c(O)c2)(C(=O)O)C[C@@H](O)[C@@H]1O`, the Potency entry in test [1], in test [2], in [3], in test [15], in test [5] and in test [6] was “inactive” throughout. In addition, the Potency result in test [7], in [9], in test [10], in test [11], in test [17] and in [12] was “inactive” in each case. Further, the Potency result in test [16], in test [13], in test [18], in test [19] and in [14] was “inactive” each time. Besides, the outcome in test [8] was inactive.
Turning to `Oc1ccc(Cl)c2cccnc12`, the Potency entry in test [1], in test [2], in [5], in test [6], in test [7] and in test [9] was “inactive” in each case. In addition, the Potency entry in [11], in [16], in test [19] and in test [14] was “inactive” each time. Further, the Potency in [3] was 3.76 µM (active); in test [17] it was 6.68 µM (active); in test [12], 6.68 µM (active); in test [18] it was 2.51 µM (active). The compound was classed as inactive in test [8]. For the same compound, the max activation in test [20] is -0.0207%.
In the case of `Cc1cc2c(OCC(CNC(C)(C)C)OC(=O)c3ccccc3)cccc2[nH]1` (stereo unspecified), the Potency entry in test [1], in test [2], in [3], in [15], in test [5] and in [6] was “inactive” throughout. Moreover, the Potency entry in [7], in [10], in test [11], in test [17], in test [12] and in [16] was “inactive” each time. Moreover, the Potency entry in test [13], in test [18] and in [19] was “inactive” in each case. For the same compound, in test [20], the max activation was -3.65%. For the same compound, the Potency in test [14] is 0.692 µM (active).
With `O=C(O)CCc1nc(-c2ccccc2)c(-c2ccccc2)o1`, the Potency result in [1], in [2], in test [3], in [15], in test [5] and in test [6] was “inactive” each time. Moreover, the Potency result in test [7], in test [9], in test [10], in test [11], in test [12] and in [18] was “inactive” throughout. For the same compound, the Potency result in [19] and in test [14] was “inactive” throughout. In addition, the outcome in test [8] was inactive.
Consider `CCOC(=O)c1ccc(O)c(O)c1`, for which the Potency result in [1], in test [2], in test [3], in test [15], in [5] and in test [6] was “inactive” each time. Also, the Potency result in test [7], in test [10], in [11], in test [17], in test [12] and in test [14] was “inactive” each time.
For the compound `CCCC(=O)C(=O)O`, the Potency result in test [1], in test [2], in test [15], in [4], in test [5] and in [6] was “inactive” each time. Besides, the Potency entry in test [7], in [9], in test [10], in test [11], in test [17] and in test [12] was “inactive” throughout. The Potency entry in test [16] and in [13] was “inactive” in each case. Moreover, in test [8], the outcome was inactive.
